Entries with a potency or affinity are not part of this list. Values without a mark were called inactive.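 The calls were made as follows: active = every repeat run showing a signal drop whose fitted half-maximal concentration is at most twice the top tested concentration; inconclusive = repeat runs disagree, or flat partial drop, or poor fit; inactive = the rest.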

This experiment can be described thus: HEK293T cytotoxicity, dose response, cytotoxicity control for miR-122 modulator project, cell-based, activator set, cherry-pick (AID 720690).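 Also: 0% = neutral control wells and -100% = MG132 cytotoxic control wells.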 The conditions noted are these: HEK293T viability, CellTiter-Glo luminescence, 48 h; series mostly up to 26 µM; activity change, negative = cytotoxicity: at the top concentration. Background: In ATP-based viability assays light output follows the ATP content of the culture.
With `O=C(NCCCN1CCCC1)c1ccc(CSCc2cccc(Cl)c2)o1`, the “activity change, negative = cytotoxicity” value was -0.033%.
Take `COCC(=O)N(C[C@@H]1N[C@H](CO)[C@H]1c1ccc(C2=CCCC2)cc1)C(C)C`: the “activity change, negative = cytotoxicity” value was -16.6%.
In the case of `CCN(C[C@H]1N[C@H](CO)[C@H]1c1ccc(-c2ccc(F)cc2)cc1)C(=O)COC`, the “activity change, negative = cytotoxicity” value was -5.25%.
